# Reference: PubChem BioAssay
# Several values for one entry are separate records, joined by “and”; a condition that tells them apart may be missing. Equal values may be shown once. More than one record can exist for a structure, and the calls need not agree. Activity calls are given as the source filed them.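 Rule for the calls, unless noted: active = thallium flux through the channel raised or lowered by more than 3 SD from vehicle-only wells, actives on both sides; inactive = the rest.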
# Assays:
# [1] = stimulators of nuclear beta-catenin in C2C12, primary screen, imaging, WNT3A-conditioned medium, mouse C2C12, NPC library (AID 1117326; in the data active = nuclear beta-catenin stimulation mostly above about 4.2%, no sharp cut-off; inactive = mostly below about 10%); details: stronger effect = higher value
# [2] = stimulators of insulin release from INS-1E, primary screen, cell-based, 5 mM glucose, NPC library (AID 1117329;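 active = compound raises insulin release from rat beta cells at 5 mM glucose, no numeric limit stated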); details: rat INS-1E insulin secretion, at 10 µM, stronger effect = higher value
# [3] = growth inhibition of GSK3B-pretreated HCT116 cells – cell-based, CellTiter-Glo, 0.2 to 20 µM (AID 1117336;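 active = compounds lowering colon cancer cell viability after pretreatment blocking the GSK3B kinase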); details: HCT116 viability after GSK3B inhibitor, at 20 µM, stronger effect = higher value
# [4] = inhibition of endothelial tube formation, primary screen, imaging, VEGF stimulated, CD31 staining, tube area, NPC library (AID 1117340;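 active = compound that reduces growth-factor-driven endothelial tube area in a mixed cell culture, no cutoff stated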); details: VEGF-stimulated ADSC/ECFC co-culture, at 10 µM, stronger effect = higher value
# [5] = glucagon-like peptide 1 release enhancers, primary assay, NCI-H716 cell line, NPC library (AID 1117341;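 active = compound raises GLP1 secretion from the human gut endocrine cells, with no numeric limit stated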); details: NCI-H716 cells, at 10 µM, stronger effect = higher value
# [6] = HCT116 colon cancer cell growth inhibition, primary screen, CellTiter-Glo luminescence, NPC library (AID 1117342;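 active = compounds that lower survival of HCT116 colon cancer cells in the luminescence readout, no numeric limit stated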); details: at 20 µM (top of the series)
# [7] = CellTiter-Glo luminescent readout of SW480 viability loss, NPC library primary (AID 1117343;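 active = compounds that lower viability of the colon cancer cells in the luminescence readout, with no numeric limit stated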); details: CellTiter-Glo luminescence; at 20 µM (top of the series)
# [8] = decreased DLD-1 cellular survival, CellTiter-Glo luminescent readout, NPC compound collection, primary HTS (AID 1117346;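 active = compounds that lower survival of DLD-1 colon cancer cells in the luminescence readout, no cutoff given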); details: DLD-1 viability, CellTiter-Glo luminescence; at 20 µM (top of the series)
# [9] = biological target: 6-phosphogluconate dehydrogenase, decarboxylating (Homo sapiens) (UniProt P52209); experiment: 6PGD enzyme inhibitors, primary screen, biochemical, human, recombinant enzyme, NADPH absorbance (AID 1159550;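 active = at least 20% inhibition of 6-phosphogluconate dehydrogenase activity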); details: recombinant 6PGD, NADPH absorbance 341 nm; at 10 µM; stronger effect = higher value
# [10] = modulation of C. elegans fzo-1 (AID 1259413; call rule not given here;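 note: fzo-1 mutant C. elegans worms in liquid wells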); details: C. elegans fzo-1 modulator screen, mean read-out; stronger effect = higher value
# [11] = differential killing of epithelial or mesenchymal cells, primary screen, imaging, PC-3E GFP, TEM4-18 mCherry, co-culture (AID 1345086;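 active = compounds killing one labelled cell type while sparing the other, by normalised counts and ratio limits, not self-fluorescent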;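 note: cells exposed to compound for 72 h before imaging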;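 for red/green cell ratio (normalised): normalised mesenchymal count divided by normalised epithelial count so high means epithelial killing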); details: imaging cell counts, at 1 µM
# [12] = survival rescue of mitochondrial mutant cells in low glucose, primary screen, MELAS cybrids, Rieske KO mouse fibroblasts, CellTiter-Glo (AID 1508586;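 active = mean z-score across replicates of 1.96 or higher in either the MELAS or the Rieske mutant cell line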;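 note: z relative to plate mean and SD of compound and empty wells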)
# [13] = biological target: NAD(+) hydrolase SARM1 (Homo sapiens) (UniProt Q6SZW1); experiment: SARM1 TIR NADase inhibitors, cell lysate, NAD-Glo luminescence (AID 1508614;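 active = compound whose remaining NAD level is above about 45 nM, limit read from the data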;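 note: higher remaining NAD means stronger inhibition of SARM1 NADase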); details: SAM-TIR HEK293T lysate NADase, at 1 µM, stronger effect = higher value
# [14] = biological target: Mitogen-activated protein kinase 7 (Homo sapiens) (UniProt Q13164); experiment: ERK5 transactivation activators in reporter cells, primary screen, cell-based, HTS (AID 1508626;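 active = luciferase signal above three times the same-plate solvent-only control wells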;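 note: luciferase driven by Gal4-ERK5 fusion binding five Gal4 sites before minimal TATA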); details: HeLa Gal4-ERK5 transactivation, 18 h, at 5 µM, stronger effect = higher value
# [15] = ICB984 medulloblastoma cell growth inhibition, synergistic combos for chromothripsis tumors, cisplatin or BGB combos (AID 1671451; call rule not given here;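 note: cells exposed for 96 hours before readout; 0% = vehicle DMSO and 100% = killing by high DMSO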); details: ICB984 medulloblastoma cells, drug combinations, stronger effect = higher value
# F380Y = experiment: modulators of BK channel variants, profiling panel, selectivity assay, cell-based, U2OS BacMam, thallium flux, beta subunits (AID 1259406); details: at 30 µM;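 note: initial slope of Thallos dye fluorescence rise after thallium is added; log ratio against the mean of 0.3% DMSO vehicle wells on the same plate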
# F380Y/beta1 = experiment: as above; details: at 30 µM
# F380Y/beta2Delta = experiment: as above; details: at 30 µM
# Sequence of Mitogen-activated protein kinase 7 (Homo sapiens) (Q13164 whole entry, looked up, the tested form may be a part): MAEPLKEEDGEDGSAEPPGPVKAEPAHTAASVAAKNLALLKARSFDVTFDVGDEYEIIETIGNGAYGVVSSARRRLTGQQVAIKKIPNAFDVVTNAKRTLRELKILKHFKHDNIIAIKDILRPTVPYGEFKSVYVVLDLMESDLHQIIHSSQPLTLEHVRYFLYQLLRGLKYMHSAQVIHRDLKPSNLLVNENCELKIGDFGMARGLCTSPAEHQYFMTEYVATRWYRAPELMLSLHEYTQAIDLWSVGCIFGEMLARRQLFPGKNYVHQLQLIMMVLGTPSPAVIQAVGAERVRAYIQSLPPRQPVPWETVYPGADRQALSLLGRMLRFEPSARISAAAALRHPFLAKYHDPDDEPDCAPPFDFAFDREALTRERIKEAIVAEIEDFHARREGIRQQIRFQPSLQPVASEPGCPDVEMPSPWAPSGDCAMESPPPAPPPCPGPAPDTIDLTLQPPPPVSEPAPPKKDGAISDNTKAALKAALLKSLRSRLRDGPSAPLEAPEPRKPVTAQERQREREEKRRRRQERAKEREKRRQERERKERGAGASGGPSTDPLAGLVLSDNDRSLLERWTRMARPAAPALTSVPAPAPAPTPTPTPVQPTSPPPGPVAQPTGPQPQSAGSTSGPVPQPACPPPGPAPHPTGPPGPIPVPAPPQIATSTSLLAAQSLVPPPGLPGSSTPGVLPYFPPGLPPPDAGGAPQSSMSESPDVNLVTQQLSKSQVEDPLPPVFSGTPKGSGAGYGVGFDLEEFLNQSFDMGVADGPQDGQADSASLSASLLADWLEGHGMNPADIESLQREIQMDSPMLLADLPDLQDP
# Sequence of 6-phosphogluconate dehydrogenase, decarboxylating (Homo sapiens) (P52209 whole entry, looked up): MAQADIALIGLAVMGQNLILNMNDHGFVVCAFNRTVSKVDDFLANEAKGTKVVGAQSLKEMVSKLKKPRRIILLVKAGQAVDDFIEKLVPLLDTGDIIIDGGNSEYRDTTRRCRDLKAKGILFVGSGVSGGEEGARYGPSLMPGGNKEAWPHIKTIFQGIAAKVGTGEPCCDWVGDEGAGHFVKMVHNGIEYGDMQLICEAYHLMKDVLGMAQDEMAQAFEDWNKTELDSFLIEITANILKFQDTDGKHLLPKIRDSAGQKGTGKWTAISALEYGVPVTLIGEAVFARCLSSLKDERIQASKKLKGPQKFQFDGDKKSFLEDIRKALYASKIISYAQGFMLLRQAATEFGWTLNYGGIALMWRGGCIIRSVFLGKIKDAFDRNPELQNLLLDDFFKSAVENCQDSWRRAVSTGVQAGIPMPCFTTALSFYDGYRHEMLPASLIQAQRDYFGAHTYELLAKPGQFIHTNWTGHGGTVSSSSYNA
# Sequence of NAD(+) hydrolase SARM1 (Homo sapiens) (Q6SZW1 whole entry, looked up, the tested form may be a part): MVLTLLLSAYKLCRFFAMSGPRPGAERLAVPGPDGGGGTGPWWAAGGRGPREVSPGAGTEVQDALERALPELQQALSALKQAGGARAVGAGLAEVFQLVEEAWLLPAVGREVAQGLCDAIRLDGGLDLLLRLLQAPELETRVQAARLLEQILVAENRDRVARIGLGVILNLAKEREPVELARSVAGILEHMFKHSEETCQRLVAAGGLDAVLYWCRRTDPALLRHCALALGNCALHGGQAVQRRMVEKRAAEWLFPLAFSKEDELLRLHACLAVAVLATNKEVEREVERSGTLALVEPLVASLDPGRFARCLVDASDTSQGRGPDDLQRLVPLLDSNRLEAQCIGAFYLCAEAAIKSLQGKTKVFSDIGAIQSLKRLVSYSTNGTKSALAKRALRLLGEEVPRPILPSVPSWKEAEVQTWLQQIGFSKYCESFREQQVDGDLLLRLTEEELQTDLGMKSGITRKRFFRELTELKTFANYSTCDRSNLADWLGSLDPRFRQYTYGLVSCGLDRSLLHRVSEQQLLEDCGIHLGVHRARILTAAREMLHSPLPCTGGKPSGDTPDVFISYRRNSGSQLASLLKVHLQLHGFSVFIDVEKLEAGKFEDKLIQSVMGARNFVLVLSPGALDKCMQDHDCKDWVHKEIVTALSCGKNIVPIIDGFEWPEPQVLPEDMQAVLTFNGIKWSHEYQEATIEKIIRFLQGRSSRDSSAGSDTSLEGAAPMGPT
smiles,measurement,setting,value
Cn1cnc([N+](=O)[O-])c1Sc1ncnc2nc[nH]c12,nuclear beta-catenin stimulation,[1]; at 10 µM,1.2% (inactive)
same,nuclear beta-catenin stimulation,"[1]; stimulation, at 2 µM",0.7%
same,insulin secretion stimulation,[2],0.2% (inactive)
same,viability decrease,[3],42% (active)
same,tube area decrease,[4],29.1% (inactive)
same,GLP1 secretion stimulation,[5],4.1% (inactive)
same,inhibition of viability,[6],99.5% (active)
same,viability decrease (inhibition),[7],77.3% (active)
same,viability decrease (inhibition),[8],35.5% (active)
same,inhibition,[9],2.32% (inactive)
same,mean signal,[10],260 (inactive)
same,red/green cell ratio (normalised),"[11]; actives lie on both sides, counts scaled to control wells, 1 = unselective",0.98 (inactive)
same,normalised cell number,[11]; measured here: epithelial PC-3E GFP cell survival,1.13
same,normalised cell number,[11]; measured here: mesenchymal TEM4-18 mCherry cell survival,1.11
same,z-score,"[12]; MELAS cybrid survival, CellTiter-Glo 48 h, stronger effect = higher value",0.345 (inactive) and 1.98 (active)
same,z-score,"[12]; Rieske KO mouse fibroblast survival, CellTiter-Glo 72 h",0.8 and 0.138
same,remaining NAD,[13],10 nM (inactive)
same,luciferase signal,[14],408 AU (active)
same,inhibition,"[15]; BGB IC20 combo, at 0.005 µM",-7.33% and 0.138%
same,inhibition,"[15]; BGB IC40 combo, at 0.005 µM",-44% and -68.5%
same,inhibition,"[15]; BGB IC40 combo, at 0.05 µM",-15.3% and -11.2%
same,inhibition,[15]; at 0.5 µM,-19.6% (inactive) and -22.9% (inactive)
same,inhibition,"[15]; cisplatin combo, at 0.05 µM",-15.3% and -15.6%
same,inhibition,"[15]; cisplatin combo, at 0.5 µM",-29.3% and -25.2%
same,inhibition,"[15]; cisplatin combo, at 5 µM",-23% and 1.4%
same,inhibition,"[15]; measured here: 5 uM single agent, at 5 µM",-20.7% and -15.2%
same,log fold change Tl+ flux,F380Y,-0.0816 (inactive)
same,log fold change Tl+ flux,F380Y/beta1,-0.0302 (inactive)
same,log fold change Tl+ flux,F380Y/beta2Delta,-0.0522 (inactive)
